GDH-TPI counter: inhibits GDH-TPI coupling enzymes, artifact for Mtb FBA screen; AID 588335; GDH-TPI coupled enzyme counterscreen, NADH absorbance; inhibition, % at 4.8 µM; 360,000 tested, 1.2% active; in the data active = inhibition above about 30%
Autofluor counter: counter-screen for toxin protease inhibitors: compound fluorescence | 360,000 tested, 3.1% active | fluorescence intensity (no concentration beside the values) | AID 624483 | compound autofluorescence counterscreen, microsphere flow cytometry; hits give high values; in the data active = fluorescence intensity above about 16000; inconclusive = no clear call, values can overlap the other calls
Mtb FBA inh: inhibits M. tuberculosis FBA enzyme; P9WQA3; purified M. tuberculosis FBA, fluorescence read-out; inhibition, % at 1 µM; 360,000 tested, 2.3% active; in the data active = inhibition above about 27%
BoNT A protease: inhibitors of Botulinum neurotoxin A light chain protease. multiplex microsphere protease substrate cleavage, flow cytometry. inhibition, % at 10 µM. 360,000 tested, 0.17% active. AID 588499
Anthrax LF inh2: inhibitors of Bacillus anthracis lethal factor protease | P15917 | AID 588501 | 360,000 tested, 0.12% active | multiplex microsphere protease cleavage assay, LF | inhibition, % at 10 µM
Target sequence (P15917 whole entry, looked up): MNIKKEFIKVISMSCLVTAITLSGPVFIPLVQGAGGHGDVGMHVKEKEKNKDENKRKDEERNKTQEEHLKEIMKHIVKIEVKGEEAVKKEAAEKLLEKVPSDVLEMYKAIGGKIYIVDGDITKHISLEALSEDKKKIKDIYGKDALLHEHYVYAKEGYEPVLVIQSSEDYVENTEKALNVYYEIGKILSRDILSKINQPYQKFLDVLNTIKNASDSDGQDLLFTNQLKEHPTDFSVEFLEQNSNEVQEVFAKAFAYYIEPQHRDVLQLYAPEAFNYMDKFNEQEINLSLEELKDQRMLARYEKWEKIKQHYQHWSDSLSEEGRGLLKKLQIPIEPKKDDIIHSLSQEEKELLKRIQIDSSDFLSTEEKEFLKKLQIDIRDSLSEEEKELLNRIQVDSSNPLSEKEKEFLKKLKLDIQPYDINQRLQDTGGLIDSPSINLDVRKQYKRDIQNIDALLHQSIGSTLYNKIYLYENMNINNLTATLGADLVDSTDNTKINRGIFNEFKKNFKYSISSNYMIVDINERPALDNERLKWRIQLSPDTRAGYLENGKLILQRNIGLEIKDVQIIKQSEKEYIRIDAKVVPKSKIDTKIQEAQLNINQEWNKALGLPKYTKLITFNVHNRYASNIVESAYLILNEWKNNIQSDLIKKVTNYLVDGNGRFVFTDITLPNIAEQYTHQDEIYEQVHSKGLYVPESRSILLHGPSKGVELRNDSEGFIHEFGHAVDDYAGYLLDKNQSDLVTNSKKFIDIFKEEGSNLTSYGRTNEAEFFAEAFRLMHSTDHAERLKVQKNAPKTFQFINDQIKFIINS
BoNT-F LC inh: BoNT F light chain protease inhibition; Multiplex microsphere protease cleavage assay, flow cytometry; inhibition, % at 10 µM; 360,000 tested, 0.22% active; in the data active = inhibition above about 35%, passing the limit was not always enough; inconclusive = no clear call, values can overlap the other calls
Numbers stand for hits; - = inactive; ? = inconclusive; . = not tested or not shown; + = active, no number. Sampled rows, rich in hits. Any-hit rate of the full collection: about 6.7%. Cut-off read from the data, not from the text of the source, unless noted: active = inhibition above about 30%; inconclusive = no clear call, values can overlap the other calls; inactive = below that.

SMILES	GDH-TPI counter	Autofluor counter	Mtb FBA inh	BoNT A protease	Anthrax LF inh2	BoNT-F LC inh
Cc1ccccc1OCC(O)Cn1c(SC(C)C)nc2c1c(=O)[nH]c(=O)n2C (stereo not drawn)	-	-	-	-	-	-
CC(C)NC(=O)c1cccc(Cn2cc(Cl)cn2)c1	-	22543	-	-	-	-
O=C(NCCc1ccccc1)/C(=C/c1ccco1)c1ccccc1	-	-	-	-	-	-
O=[N+]([O-])c1cccc(/C=N/Nc2ccccn2)c1	-	-	-	-	-	-
COc1ccc(CN2C(=O)C(O)(CC(=O)c3ccc4c(c3)OCO4)c3ccccc32)cc1OC (stereo not drawn)	-	22009	-	-	-	-
O=C(Nc1cccnc1)c1ccccc1-c1nc(-c2ccccc2F)no1	-	21936	-	-	-	-
CN(Cc1ccc(Cl)cc1Cl)C(=O)CNC(=O)c1ccc2c(c1)OCO2	-	-	-	-	-	-
CCC(CO)NC(=O)c1cc2c(s1)CCC2 (stereo not drawn)	-	-	-	-	-	-
COCCn1c(SCC(=O)Nc2cc(C)cc(C)c2)nc2ccccc2c1=O	-	-	-	-	-	-
COc1ccc(C(=O)OCC(=O)Nc2ccc(Cl)c(C(F)(F)F)c2)c(OC)c1OC	-	-	-	-	-	-
Nc1ncnc(Nc2cccc(C(F)(F)F)c2)n1	-	17187	-	?	-	-
CCOC(=O)COc1ccc2c(c1)C(=O)CC(C)(c1cccnc1)O2 (stereo not drawn)	-	-	59	-	-	-
COC(=O)c1ccccc1NC(=O)Cn1cnc([N+](=O)[O-])c1	-	-	-	?	-	?
CCCOc1cc(N(CC)CC)ccc1/C=C(/C#N)c1nc2ccc(C)cc2[nH]1	-	23823	-	-	-	44.7
CCCCOc1ccc(/C=N/NC(=S)Nc2cc(C)ccc2C)cc1	40.2	?	-	-	-	?
COC(=O)C1CC(c2ccccc2)N(c2ccccc2)O1 (stereo not drawn)	-	-	-	-	-	-
COc1ccc(-c2c[n+](CC(=O)c3ccccc3)c3n2CCCCC3)cc1	-	?	-	-	-	?
N#Cc1cnc(Sc2ccccc2)nc1	-	-	-	-	-	-
O=C(N/N=C1\CCS(=O)(=O)c2ccc(F)cc21)c1ccc([N+](=O)[O-])cc1	-	-	-	-	-	-
O=C(COc1cccnc1[N+](=O)[O-])N1CCN(S(=O)(=O)c2ccccc2)CC1	-	-	-	-	-	-
CC1Cc2ccccc2N1C(=O)c1cc2cccnc2n(C)c1=O (stereo not drawn)	-	.	-	.	.	.
COc1cccc(NC(=O)CN2CCN(CC(=O)Nc3ccc(F)cc3)CC2)c1	-	-	-	-	-	-
CCOc1cccc2sc(N(CCCN(C)C)C(=O)c3ccc(S(=O)(=O)N(C)Cc4ccccc4)cc3)nc12	-	-	-	-	-	-
Fc1ccc2c(c1)[C@H]1OCC[C@H]1[C@@H](c1ccco1)N2	-	23934	-	-	-	-
CCC(CC)C(=O)Nc1cccc(C(=O)Nc2ccc(S(N)(=O)=O)cc2)c1	-	-	-	-	-	-
SMILES	GDH-TPI counter	Autofluor counter	Mtb FBA inh	BoNT A protease	Anthrax LF inh2	BoNT-F LC inh
NS(=O)(=O)c1ccc(N2N=C(c3ccccc3)CC2c2cccc(Br)c2)cc1 (stereo not drawn)	-	-	+	-	-	-
CCCCC(=O)NC(=S)Nc1ccccc1C(=O)Nc1ccccc1	-	17346	-	?	-	-
Cc1ccccc1CSc1nnc(NC(=O)C2COc3ccccc3O2)s1 (stereo not drawn)	-	20631	-	-	-	-
O=C(NC(=S)NNC(=O)c1cccs1)c1ccco1	-	23561	-	-	-	-
COc1ccc(Cc2nnc(N/N=C/c3ccc(O)cc3O)[nH]c2=O)cc1OC	-	-	-	-	-	-
Cc1ccc(/C=N/NC(=O)c2ccc3ccccc3c2)s1	32.1	.	-	.	.	.
CN1CCN(c2nc(-c3ccccn3)nc3ccccc23)CC1	-	23212	-	-	-	-
Cc1ccc(C(=O)O/N=C/c2c(N3CCOCC3)n(C)c3ccccc23)cc1	-	-	-	-	-	-
O=C(CCCCCn1c(=S)[nH]c2ccc(N3CCOCC3)cc2c1=O)NCc1ccccc1Cl	-	-	-	-	-	-
COc1cccc(C(CC(=O)Nc2cccc3ccccc23)NC(=O)c2ccccc2)c1 (stereo not drawn)	-	19845	-	-	-	-
COc1cc(/C=N/N=C2/C(=O)Nc3ccccc32)ccc1O	-	-	-	-	-	-
O=C(NCc1ccc2c(c1)OCO2)c1ccc(CSCc2cccc(Cl)c2)o1	-	-	-	-	-	-
CC(=O)c1ccc(OC(=O)C(CCS(C)(=O)=O)N2C(=O)c3ccccc3C2=O)cc1 (stereo not drawn)	-	21318	-	-	-	-
COc1cccc(-c2c(C(=O)N/N=C/c3ccc(C)o3)nnn2-c2nonc2N)c1	46.5	-	-	-	-	-
CCC1C(=O)N=C(SCC(=O)Nc2ccc(C(=O)OC)cc2)NC1=O (stereo not drawn)	-	-	-	-	-	-
CN1/C(=C\C(=O)COC(=O)CN2C(=O)C3CC=CCC3C2=O)C(C)(C)c2ccccc21 (stereo not drawn)	36.8	-	-	-	-	-
O=C(COC(=O)c1ccccc1Br)Nc1ccc(F)cc1	-	-	-	-	-	-
CCN(CC)C1=CC(=[N+]2CCCC2)CC(C)(C)C1	43	-	-	-	-	-
Cc1ccc(OCC(=O)N2CCOCC2)cc1C	-	-	-	-	-	-
CS(=O)(=O)c1ccc(C(=O)Nc2ccc(N3CCCCC3)cc2)c(Cl)c1	-	-	-	-	-	-
CCn1c2ccccc2c2cc(NC(=O)COC(=O)c3ccc(O)cc3)ccc21	-	?	-	-	-	-
COc1ccc(-c2nnc3sc(COc4ccccc4)nn23)cc1	-	20311	-	-	-	-
CCOC(=O)COn1c(=O)c(-c2ccc(OC)cc2)[n+]([O-])c2ccccc21	-	-	-	-	-	-
CN(C)c1cccc(NC2=CC(=[N+]3CCOCC3)CC(C)(C)C2)c1	37.1	-	-	-	-	-
CCC(NC(=O)c1cccc(Cn2cc([N+](=O)[O-])cn2)c1)c1ccc(C(C)C)cc1 (stereo not drawn)	-	-	-	-	-	-
SMILES	GDH-TPI counter	Autofluor counter	Mtb FBA inh	BoNT A protease	Anthrax LF inh2	BoNT-F LC inh
O=C(NCCCN1CCCCC1)c1ccc2c(=O)n(CCc3ccccc3)c(=O)[nH]c2c1	-	-	-	-	-	-
CC1C2(C)OC(=N)C(C#N)(C(C)O2)C1(C#N)C#N (stereo not drawn)	-	-	128	-	-	-
CC(=O)N1c2ccccc2-c2nc3ccccc3n2C1C (stereo not drawn)	-	-	-	-	-	-
Cn1cc(/C=C2\SC(=S)N(NC(=O)c3cccc(Cl)c3)C2=O)c2ccccc21	-	-	-	-	-	-
CSc1ccc(/C=N/NC(=O)CN2CCN(Cc3ccc(Cl)cc3)CC2)cc1	-	-	-	-	-	-
CCc1nnc(N/N=C/c2cccs2)n1N	-	-	-	-	-	-
Cc1ccc(S(=O)(=O)N2CCN(C(=O)N3CCOCC3)CC2)cc1C	-	-	-	-	-	-
CCN(CC)C(=O)c1cc2cc(Br)ccc2oc1=O	-	22173	-	?	-	-
